Laboratory results reported in PubChem BioAssay.
Some of the results follow. Activity calls are given as the source filed them. Cut-off read from the data, not from the text of the source, unless noted: active = binding response below about 72% or above about 130%; inactive = in between.

Assays:
[1] = target: Regulator of G-protein signaling 16 (Homo sapiens) (UniProt O15492); experiment: modulators of RGS–Galpha-o binding, primary screen, biochemical, multiplexed beads, flow cytometry, RGS4/7/8/16/19 (AID 1504; call rule not given here;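 note: fluorescently labeled Galpha-o bound to GDP with aluminium fluoride binding biotinylated RGS beads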); conditions: multiplexed bead flow cytometry, measured here: RGS16 interaction, at 10 µM
[2] = target: Regulator of G-protein signaling 19 (Homo sapiens) (UniProt P49795); experiment: as above; conditions: multiplexed bead flow cytometry, measured here: RGS19 interaction, at 10 µM
[3] = target: Regulator of G-protein signaling 4 (Homo sapiens) + Guanine nucleotide-binding protein G(o) subunit alpha (Homo sapiens) (UniProt P49798+P09471); experiment: as above; conditions: multiplexed bead flow cytometry, at 10 µM
[4] = target: Regulator of G-protein signaling 7 (Homo sapiens) (UniProt P49802); experiment: as above; conditions: multiplexed bead flow cytometry, measured here: RGS7 interaction, at 10 µM
[5] = target: Regulator of G-protein signaling 8 (Homo sapiens) (UniProt P57771); experiment: as above; conditions: multiplexed bead flow cytometry, measured here: RGS8 interaction, at 10 µM
[6] = disruption of biotin probe capture by avidin, counter-screen for RGS protein interaction modulators, biochemical, flow cytometry, bead-based (AID 1783;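 active = inhibition above 50%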;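 note: median green fluorescence of gated singlet beads compared with DMSO control wells; 0% = DMSO wells and 100% = complete loss of bead fluorescence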); conditions: streptavidin beads, fluorescein-biotin binding; at 10 µM, stronger effect = higher value
[7] = target: Guanine nucleotide-binding protein G(o) subunit alpha (Homo sapiens) (UniProt P09471); experiment: RGS8-Galphao binding modulators, confirmation, biochemical, multiplexed bead flow cytometry, single concentration (AID 1836); conditions: bead-based flow cytometry RGS8-Galphao binding, fluorescence; at 10 µM; actives lie on both sides;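 note: Galphao activated as GDP AlF4 complex before binding bead RGS8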
[8] = target: Guanine nucleotide-binding protein G(o) subunit alpha (Homo sapiens) (UniProt P09471); experiment: RGS7-Galphao binding modulators, confirmation, biochemical, multiplexed bead flow cytometry, single concentration (AID 1837; in the data active = response below about 75% or above about 130%; inactive = in between;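 note: fluorescent Galphao activated with GDP and aluminum fluoride binding bead-coupled RGS7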); conditions: bead-based flow cytometry RGS7-Galphao binding; at 10 µM; actives lie on both sides
[9] = target: Regulator of G-protein signaling 16 (Homo sapiens) + Guanine nucleotide-binding protein G(o) subunit alpha (Homo sapiens) (UniProt O15492+P09471); experiment: modulators of RGS16-Galphao protein binding, confirmation, biochemical, single concentration, multiplexed bead flow cytometry (AID 1838; in the data active = response below about 74% or above about 130%; inactive = in between;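 note: Galphao activated as the GDP aluminium fluoride complex binding bead-coupled RGS16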); conditions: bead-based flow cytometry, at 10 µM, actives lie on both sides
[10] = target: Guanine nucleotide-binding protein G(o) subunit alpha (Homo sapiens) (UniProt P09471); experiment: modulators of RGS4-Galphao protein binding, confirmation, biochemical, single concentration, multiplexed bead flow cytometry (AID 1840; in the data active = binding response below about 74% or above about 130%; inactive = in between); conditions: at 10 µM, actives lie on both sides
[11] = target: Guanine nucleotide-binding protein G(o) subunit alpha (Homo sapiens) + Regulator of G-protein signaling 19 (Homo sapiens) (UniProt P09471+P49795); experiment: regulators of RGS19-Galphao binding, confirmation, biochemical, single point, multiplexed bead flow cytometry (AID 1841; in the data active = response below about 50% or above about 160%; inactive = in between;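 note: 100% = no compound control and 0% = blank background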); conditions: bead-based flow cytometry RGS19-Galphao binding; at 10 µM; actives lie on both sides
[12] = target: Ras-related C3 botulinum toxin substrate 1 (Homo sapiens) (UniProt P63000); experiment: wildtype Rac1 GTP binding inhibitors, dose response, biochemical, multiplex bead flow cytometry (AID 1340;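 active = dose curve with midpoint inside tested range, moderate steepness, plateau gap beyond fit error, low compound glow and bead-link interference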); conditions: GST-Rac1 beads, Bodipy-FL-GTP binding; at 100 µM (top of the series) unless noted

Regulator of G-protein signaling 16 (Homo sapiens) + Guanine nucleotide-binding protein G(o) subunit alpha (Homo sapiens), sequence (O15492 whole entry, looked up): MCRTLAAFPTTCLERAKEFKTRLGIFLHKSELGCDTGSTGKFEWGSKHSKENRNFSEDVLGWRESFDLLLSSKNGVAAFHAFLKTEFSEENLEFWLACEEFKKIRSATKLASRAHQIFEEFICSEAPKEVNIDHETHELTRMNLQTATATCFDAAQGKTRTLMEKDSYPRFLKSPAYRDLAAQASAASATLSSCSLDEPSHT
Regulator of G-protein signaling 16 (Homo sapiens) + Guanine nucleotide-binding protein G(o) subunit alpha (Homo sapiens), sequence (P09471 whole entry, looked up): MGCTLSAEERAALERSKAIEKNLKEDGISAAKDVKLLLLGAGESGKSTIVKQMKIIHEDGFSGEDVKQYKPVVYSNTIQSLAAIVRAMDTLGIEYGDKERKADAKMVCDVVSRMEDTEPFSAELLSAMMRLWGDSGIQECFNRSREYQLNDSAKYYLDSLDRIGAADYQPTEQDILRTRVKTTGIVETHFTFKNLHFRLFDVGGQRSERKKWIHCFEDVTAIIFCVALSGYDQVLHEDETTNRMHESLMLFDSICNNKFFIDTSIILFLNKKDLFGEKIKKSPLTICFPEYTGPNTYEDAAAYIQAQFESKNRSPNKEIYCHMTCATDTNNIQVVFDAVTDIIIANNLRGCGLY
Regulator of G-protein signaling 4 (Homo sapiens) + Guanine nucleotide-binding protein G(o) subunit alpha (Homo sapiens), sequence (P09471 whole entry, looked up): as above
Regulator of G-protein signaling 4 (Homo sapiens) + Guanine nucleotide-binding protein G(o) subunit alpha (Homo sapiens), sequence (P49798 whole entry, looked up): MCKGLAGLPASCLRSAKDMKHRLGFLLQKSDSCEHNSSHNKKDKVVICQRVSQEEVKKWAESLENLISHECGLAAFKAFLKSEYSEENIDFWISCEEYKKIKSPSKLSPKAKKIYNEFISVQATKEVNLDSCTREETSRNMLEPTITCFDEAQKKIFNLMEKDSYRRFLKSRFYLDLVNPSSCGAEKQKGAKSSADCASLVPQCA
Guanine nucleotide-binding protein G(o) subunit alpha (Homo sapiens), sequence (P09471 whole entry, looked up): as the sequence (P09471 whole entry, looked up) above
Guanine nucleotide-binding protein G(o) subunit alpha (Homo sapiens) + Regulator of G-protein signaling 19 (Homo sapiens), sequence (P09471 whole entry, looked up): as above
Guanine nucleotide-binding protein G(o) subunit alpha (Homo sapiens) + Regulator of G-protein signaling 19 (Homo sapiens), sequence (P49795 whole entry, looked up): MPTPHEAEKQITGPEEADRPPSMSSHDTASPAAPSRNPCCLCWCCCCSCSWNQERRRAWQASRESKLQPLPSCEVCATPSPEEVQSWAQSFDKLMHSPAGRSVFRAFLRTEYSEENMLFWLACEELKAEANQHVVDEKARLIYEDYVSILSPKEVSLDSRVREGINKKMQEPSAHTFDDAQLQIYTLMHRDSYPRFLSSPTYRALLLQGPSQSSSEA

Compound	RGS16–Galpha-o binding response [1]	RGS19–Galpha-o binding response [2]	RGS4–Galpha-o binding response [3]	RGS7–Galpha-o binding response [4]	RGS8–Galpha-o binding response [5]	inhibition [6]	binding response (% of control) [7]	response (percent of control binding) [8]	response (% of control binding) [9]	binding response (% of control) [10]	response (percent of control binding) [11]	GTP binding signal, raw median fluorescence (lower = inhibition) (MCF (arbitrary fluorescence units)) [12]
Fc1cc(F)c2nc(Nc3nc4c(F)cccc4s3)sc2c1	192%	-2.22%	110% (active)	112%	122%	0% (inactive)	103% (inactive)	103% (inactive)	103% (inactive)	103% (inactive)	107% (inactive)	–
COc1ccc(-n2c(SCC(=O)OC(C)C)nnc2-c2ccccn2)cc1	242%	103%	106% (active)	101%	134%	-1.2% (inactive)	99.1% (inactive)	96.9% (inactive)	93.3% (inactive)	97.2% (inactive)	60.1% (inactive)	–
CCN(CC)c1ccc(/C=C(\C#N)C(=O)c2ccc(Br)cc2)cc1	–	–	–	–	–	–	–	–	–	–	–	0
COc1cc(C(=O)Nc2cc(C(F)(F)F)ccc2N2CCOCC2)ccc1O	9.57%	135%	79.2% (active)	84.8%	70.4%	0.3% (inactive)	104% (inactive)	102% (inactive)	98.8% (inactive)	97.9% (inactive)	86.5% (inactive)	–
CC(C)(C)NC(=O)c1cccc(NC(=O)Cc2ccc(Br)cc2)c1	-3.28%	121%	79.3% (active)	76.6%	70.2%	1% (inactive)	103% (inactive)	100% (inactive)	99.4% (inactive)	100% (inactive)	115% (inactive)	–
CCOc1ccc(NC(=O)CSc2nc3ccccc3c(=O)n2Cc2cccs2)cc1	-1.24%	116%	84.3% (active)	81.9%	75.5%	1.1% (inactive)	101% (inactive)	104% (inactive)	104% (inactive)	102% (inactive)	102% (inactive)	–
CCOc1cc(C(=O)N2CCc3cc(OC)c(OC)cc3C2)ccc1OC(F)F	124%	-289%	128% (active)	159%	105%	–	–	–	–	–	–	–
CCOC(=O)C1=C(c2ccccc2)N=C2SCC(=O)N2C1c1ccc(O)c(OC)c1 (stereo unspecified)	222%	-290%	121% (active)	122%	144%	0% (inactive)	109% (inactive)	108% (inactive)	110% (inactive)	106% (inactive)	104% (inactive)	–
CCCn1c(C)cc(C(=O)COC(=O)c2c(C)nn(-c3ccccc3)c2C)c1C	-33.9%	99.6%	76.2% (active)	81.9%	83.8%	1.1% (inactive)	105% (inactive)	104% (inactive)	103% (inactive)	104% (inactive)	110% (inactive)	–
O=c1[nH]c2ccccc2s1	23%	148%	88.6% (active)	88.2%	79%	-0.3% (inactive)	103% (inactive)	102% (inactive)	101% (inactive)	102% (inactive)	99.2% (inactive)	–
O=C(Nc1cccc(-c2nc3ccccc3[nH]2)c1)c1ccc(C(=O)Nc2cccc(-c3nc4ccccc4[nH]3)c2)cc1	219%	436%	132% (active)	495%	112%	1% (inactive)	104% (inactive)	126% [activator] (active)	131% [activator] (active)	108% (inactive)	217% (active)	–
CC1(C)C=C2[C@H]3CC[C@@H]4[C@@]5(C)CCC(=O)C(C)(C)[C@@H]5CC[C@@]4(C)[C@]3(C)CC[C@@]2(C(=O)O)CC1	267%	-110%	119% (active)	114%	134%	0.1% (inactive)	107% (inactive)	81.6% (inactive)	107% (inactive)	94.2% (inactive)	68.7% (inactive)	–
COCCNC(=S)N/N=C/c1c(C)[nH]c2ccccc12	153%	993%	–	142%	105%	0.1% (inactive)	105% (inactive)	212% [activator] (active)	134% [activator] (active)	161% [activator] (active)	225% (active)	–
COc1ccc(C(=O)COC(=O)c2ccc3ccccc3n2)cc1	-0.98%	167%	–	39%	28.9%	-1% (inactive)	95.5% (inactive)	86.7% (inactive)	95.4% (inactive)	92.6% (inactive)	93.7% (inactive)	–
CCC(=O)Nc1c(S(=O)(=O)c2ccccc2)c2nc3ccccc3nc2n1Cc1ccccc1	13.9%	285%	89.8% (active)	87.2%	70.1%	-0.3% (inactive)	103% (inactive)	99.2% (inactive)	104% (inactive)	103% (inactive)	101% (inactive)	–
C=CCn1c(Cn2nnc3ccccc32)nnc1SCC(=O)N/N=C/c1cc(Br)cc(OC)c1O	-35.2%	144%	–	-19.4%	5.17%	–	–	–	–	–	–	–
